PostGolgi yeast: growth inhibition of a yeast mutant, post-Golgi transport screen; post-Golgi transport phenotypic cell assay; inhibition, % at 10 µM; 98,000 tested, 0.9% active;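 further: yeast cells grown in 1536-well plates; yeast grown about 18 h at 30C before absorbance read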
D1 mod: allosterically modulates the human D1 dopamine receptor; P21728; B-score at 10 µM; HEK293 D1, CRE-luciferase, dopamine EC30 potentiation; actives deviate in either direction; 58,000 tested, 5.9% active;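 active means luminescence count or its row- and column-corrected plate score outside the 99.7% band of the plate's sample wells, on either side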
PLAP activator: activates human placental alkaline phosphatase. P05187. purified PLAP enzyme, luminescent substrate read-out; hits give high values. activation fold at 20 µM. 96,000 tested, 1.2% active. AID 696; in the data active means activation fold above about 2
Cav3 T inh: human Cav3.2 channel inhibition, primary screen; O95180; B-score at 10 µM; Cav3.2-expressing cells, Fluo-4 calcium fluorescence FDSS; hits give low values; 100,000 tested, 4% active;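 active means single-dose well whose peak fluorescence ratio is a statistical outlier from its plate by either plate-standardised score or position-corrected B-score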
PostGolgi ctrl: inhibits growth of the yeast control strain; efflux-deficient yeast background strain, growth absorbance A615, 16 h; inhibition, % at 10 µM; 98,000 tested, 5% active; AID 738
DAT uptake mod: modulates human dopamine transporter uptake under cocaine | LLC-PK1 hDAT cells, [14C]-dopamine uptake with cocaine IC80; actives deviate in either direction | B-score at 10 µM | 110,000 tested, 1.3% active | AID 449768;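 active means Z score or B-score, a plate-position-corrected score, falls beyond the plate's 99.7% confidence bounds, in either direction; inactive means both scores lie inside the 99.7% bounds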;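 further: scored against the spread of the other compound wells on the same plate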
Target sequence (Q01959 whole entry, looked up): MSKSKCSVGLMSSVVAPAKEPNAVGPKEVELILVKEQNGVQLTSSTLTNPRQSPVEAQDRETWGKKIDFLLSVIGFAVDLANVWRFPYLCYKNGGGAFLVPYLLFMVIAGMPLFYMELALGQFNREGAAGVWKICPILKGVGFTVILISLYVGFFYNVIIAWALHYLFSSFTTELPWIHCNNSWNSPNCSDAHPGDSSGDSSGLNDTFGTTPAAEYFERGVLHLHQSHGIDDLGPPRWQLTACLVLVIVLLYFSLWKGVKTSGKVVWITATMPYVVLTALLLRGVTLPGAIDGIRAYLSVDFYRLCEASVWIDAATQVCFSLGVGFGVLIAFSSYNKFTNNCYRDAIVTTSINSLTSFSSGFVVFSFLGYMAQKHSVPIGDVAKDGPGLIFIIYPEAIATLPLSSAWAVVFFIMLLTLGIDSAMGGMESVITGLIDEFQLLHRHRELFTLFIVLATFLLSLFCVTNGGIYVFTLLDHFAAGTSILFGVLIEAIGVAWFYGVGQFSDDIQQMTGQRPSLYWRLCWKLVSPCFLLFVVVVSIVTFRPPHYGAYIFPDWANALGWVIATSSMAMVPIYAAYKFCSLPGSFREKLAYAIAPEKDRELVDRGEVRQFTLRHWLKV
Active calls of the source: *; nt = no result shown; ! = not active in a repeat. Rows were chosen to be rich in hits. Some 12% of all compounds tested hit in one or more screens of this group. Unless noted, no stated cut-off is given here; in the data, active means inhibition above about 30%; inactive means the rest.

SMILES | PostGolgi yeast | D1 mod | PLAP activator | Cav3 T inh | PostGolgi ctrl | DAT uptake mod
COc1ccc(S(=O)(=O)Cc2ccc(C(=O)N3CCN(c4ncccn4)CC3)o2)cc1 | nt | 1.9 | nt | nt | nt | nt
Cn1nc(C(F)(F)F)c(/C=N/OC(=O)c2ccccc2Cl)c1SCc1ccc(Cl)cc1 | 2 | nt | 0.8 | -5* | 1 | -0.00072
Cc1c(-c2nc(N)nc(Nc3ccc(F)cc3)n2)oc2ccccc12 | 7 | 1.6 | 1 | -0.66 | 40* | 0.69
Oc1ccc(-c2[nH]ncc2-c2ccc(Cl)cc2)c(O)c1 | -4 | 0.79 | 1.6 | -1.5 | 23 | -0.13
CC(Oc1ccc(Cl)cc1Cl)C(=O)Nc1ccc(N2CCN(C)CC2)cc1 (stereo not drawn) | 5 | -4.8* | 1.5 | 0.0014 | 3 | 1.3
Cc1ccc(SCCC(=O)NCCSCc2ccccc2C)cc1 | 7 | nt | 1 | -7.6* | 54* | 2
Cc1c(Cl)cccc1Nc1nc(N)nc(CN2CCc3ccccc3C2)n1 | 0 | nt | 1.4 | -4* | 12 | -0.84
O=C(NC1CCCC1)C(c1ccccc1)N(Cc1ccco1)C(=O)Cc1cccs1 (stereo not drawn) | nt | nt | nt | -6.2* | nt | -0.23
O=C(NNC(=O)c1cc(OCC(F)(F)F)ccc1OCC(F)(F)F)c1cccc(C(F)(F)F)c1 | -1 | nt | 1.7 | -9* | -6 | -0.53
c1cnc(N2CCN(c3ncnc4c3oc3ccccc34)CC2)nc1 | nt | 4.4 | 1.2 | nt | nt | nt
O=C(COc1ccccc1Cl)NNC(=O)C1CCCO1 (stereo not drawn) | 7 | nt | 2* | 0.71 | 4 | -0.13
CCN(C(=O)c1cnc(N2CCN(c3ncccn3)CC2)c2ccccc12)c1cccc(Cl)c1 | 2 | -1.4 | 1.3 | -6.6* | 13 | 2.2*!
COc1ccc(CCNC(=O)c2c(O)c3c([nH]c2=O)CCCC3)cc1 | 3 | 1.8 | 0.8 | 0.84 | 0 | -1.2
O=[N+]([O-])c1ccc(Cl)cc1Sc1cccc2cccnc12 | nt | nt | nt | -0.77 | nt | 1.2
COc1cccc(-c2cnc(NCc3cc(Cl)ccc3O)n2C)c1 | -7 | -2.6 | nt | -4.3* | 71* | 1.8
CCOC(=O)c1[nH]c2ccccc2c1N=CN(CC)CC | -3 | nt | 0.9 | 0.41 | -9 | -0.03
CCOC(=O)c1c(NC(=O)CSc2nnc(C)s2)sc2c1CCC(CC)C2 (stereo not drawn) | nt | nt | nt | -2.7 | nt | 2.2*
COCCn1c(SCC(=O)c2ccc(CNC(C)=O)o2)nc2ccccc2c1=O | 6 | -0.13 | 1.1 | 0.96 | 4 | 0.31
CC(=O)N(C)c1ccc(NC(=O)c2cnn(C)c2)cc1 | -2 | 0.033 | 0.8 | 1.2 | -1 | -0.022
O=C(Nc1nc(-c2ccccc2)cs1)C1CCCN(S(=O)(=O)c2cccc([N+](=O)[O-])c2)C1 (stereo not drawn) | -5 | nt | 1.4 | -6.1* | 5 | -0.023
Cc1cc(C)c(C)c(OCCCCn2cnc3ccccc3c2=O)c1 | -6 | nt | 1 | -1.7 | 37* | 1.5
CCC1Sc2ccccc2N(CC(=O)NCCC2=CCCCC2)C1=O (stereo not drawn) | -1 | nt | 1.5 | -5.8* | 37* | 1.2
Cc1ccccc1-c1nc2ccccc2c(=O)n1C1CCS(=O)(=O)C1 (stereo not drawn) | 3 | -0.072 | 0.9 | 0.34 | 3 | -0.8
CC(NC(=O)CN(C)Cc1nc2ccccc2c(=O)[nH]1)c1ccccc1 (stereo not drawn) | 9 | nt | 2.3* | 0.12 | -9 | 0.33
Cc1ccc(-c2nnc3c4ccccc4c(C)nn23)cc1S(=O)(=O)N1CCN(CCO)CC1 | 0 | 2.1 | 1.4 | 1.4 | 27 | 0.63
SMILES | PostGolgi yeast | D1 mod | PLAP activator | Cav3 T inh | PostGolgi ctrl | DAT uptake mod
Cc1ccc(CNC(=O)c2cc3c(-c4ccc(Cl)cc4)nn(C)c3s2)o1 | -7 | -0.11 | 1.5 | -0.41 | 53* | 0.69
Clc1ccc(CSc2nnc(-c3ccncc3)o2)c(Cl)c1 | 0 | 0.028 | 0.9 | -0.2 | 16 | -0.39
CCN(CC)C(=O)CSc1ncnc2sc(-c3ccccc3)cc12 | -6 | nt | 1.6 | -3.7 | 13 | 1.9
O=C(NCC1(c2ccccc2)CCCC1)c1cccc(Br)c1 | 4 | nt | 0.9 | -7.5* | 29 | 0.6
CC1CCC2(CC1)N=C(N)Nc1nc3ccccc3n12 (stereo not drawn) | 2 | nt | 1.4 | -0.29 | 6 | 0.0029
CC(C)c1ccc(/C=N/n2nnnc2Nc2ccccc2)cc1 | 1 | nt | 1 | -0.017 | -7 | -0.96
CCOC(=O)c1cc(C#N)c(N2CCCC2)nc1-c1ccccc1 | 5 | nt | 0.9 | 0.43 | 13 | 0.03
O=C(NCC(=O)N(Cc1ccccc1)C(C(=O)NC1CCCC1)c1ccncc1)c1ccco1 (stereo not drawn) | nt | nt | nt | -0.0046 | nt | -1.3
CCCCOC(=O)Nc1ccc2c(C)cc(=O)oc2c1 | nt | nt | nt | -1.3 | nt | -0.38
Cc1nnc2n1NC(c1ccc(Cl)cc1)C(C(=O)N1CCC(C)CC1)S2 (stereo not drawn) | 3 | -0.33 | 0.9 | 0.075 | 2 | 0.3
CCOC(=O)N1CCC(NC(=O)CSc2cc(=O)n(C)c3ccc(Cl)cc23)CC1 | nt | 0.18 | nt | nt | nt | nt
S=c1[nH]nc(C23CC4CC(CC(C4)C2)C3)n1Cc1ccco1 | 2 | -1.1 | 1.5 | -2.2 | 45* | -1.3
c1ccc(OCCn2cnc3ccccc32)cc1 | 12 | 0.76 | 1 | -0.74 | 34* | -0.48
COc1ccc(NC(=O)CSc2nc3ccccc3cc2Cc2ccccc2)cc1 | 11 | nt | 1 | -4.2* | -3 | 0.8
O=S(=O)(Nc1ccc(S(=O)(=O)N2CCCCCC2)cc1)c1cccs1 | -5 | nt | 1.4 | -2.7 | -11 | 1.5
O=C(NCCc1ccccc1)C(=O)NCC1(c2ccccc2)CCCC1 | 20 | nt | 0.8 | -0.046 | 18 | -0.014
NC(=O)CCn1nc(-c2ccccc2)c2ccccc2c1=O | 9 | -0.21 | 1.1 | -0.036 | -4 | -0.34
COC(=O)c1cc(OC)c(OC)cc1NC(=O)c1c(-c2ccccc2Cl)noc1C | 22 | 1.1 | 1.7 | -2.9 | 37* | 0.36
O=C(O)/C=C/c1cn(-c2ncc(C(F)(F)F)cc2Cl)c2ccccc12 | 13 | nt | 1 | 1.9 | 11 | 0.65
Cc1nnc(SCc2cc(=O)[nH]c(N3CCCCC3)n2)s1 | nt | 0.62 | nt | -0.063 | nt | 0.42
CCn1c(=S)[nH]c2ccccc21 | -2 | nt | 2.1* | 1.7 | 10 | -0.5
Cc1ccc(S(=O)(=O)N/N=C/c2cccn2-c2ccc(Cl)cc2)cc1 | -8 | nt | nt | -4.3* | 21 | 0.83
S=C(NCCC(c1ccccc1)c1ccccc1)Nc1ccc(Cl)cc1 | 2 | nt | 1 | -3* | 23 | 1
COc1ccc(-c2n[nH]c(C)c2-c2cnn(-c3ccccc3)c2)c(O)c1 | nt | nt | nt | -2.1 | nt | 1.7
Cc1cccc(-n2c(CNC(=O)c3ccccc3)nnc2SCC(=O)Nc2nccs2)c1 | -2 | 3.7 | 1.4 | -1.3 | 0 | 0.0091
